Experimental data as given in the supplement of paper PMC12494721.
Where a name gives a salt, the structure may show the parent alone.

Legend:
Settings in all cases: incubation time: 27 h, anaerobic, 37 °C;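 for the amine columns active = adjusted P below 0.05 in both replicates with a change the same way and a mean fold change under 0.8 or over 1.25; inactive = the rest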
[1] = system: Clostridium sporogenes DSM 1664; assay: growth (OD595) fold change vs plate DMSO controls (fold change (ratio)); higher = more growth
Outline: (§1)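 Growth is expressed as the fold change relative to the median of the DMSO control wells on each plate. Cultures in mGAM were grown anaerobically in 96-well plates for 27 h at 37 °C, shaken, and read at 595 nm. Readings were blank-subtracted, corrected for compound background with 20 µM compound solutions in water, and converted to OD with a calibration factor of 5. Fold changes above 1.5 were set to NA, and each value is the mean of 2 biological replicates.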

[2] = system: Escherichia coli IAI1; assay: as above
Outline: as §1

[3] = system: Klebsiella aerogenes DSM 30053; assay: as above
Outline: as §1

[4] = system: Ruminococcus gnavus DSM 108212; assay: as above
Outline: as §1

[5] = system: Klebsiella aerogenes DSM 30053; assay: fold change of Histamine concentration vs plate DMSO controls (fold change (ratio)); higher = more amine produced, active = hit call of the paper (significant change in both replicates, either direction)
Outline: (§2)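 Amine values are fold changes relative to DMSO-only wells on the same plate. They derive from 27 h, 37 °C anaerobic mGAM cultures of four gut bacterial strains in 80 µL wells, dosed at 20 µM final, or 50 µM final for sweeteners. Extraction of the whole culture, LC–triple-quadrupole MS in dynamic MRM mode, external calibration curves and within-batch drift correction were used, with 2 biological replicates averaged.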

[6] = system: Clostridium sporogenes DSM 1664; assay: fold change of Tryptamine concentration vs plate DMSO controls (fold change (ratio)); higher = more amine produced, active = hit call of the paper (significant change in both replicates, either direction)
Outline: as §2

[7] = system: Ruminococcus gnavus DSM 108212; assay: as above
Outline: as §2

[8] = system: Escherichia coli IAI1; assay: fold change of Putrescine concentration vs plate DMSO controls (fold change (ratio)); higher = more amine produced, active = hit call of the paper (significant change in both replicates, either direction)
Outline: as §2

[9] = system: Klebsiella aerogenes DSM 30053; assay: as above
Outline: as §2

[10] = system: Escherichia coli IAI1; assay: fold change of Cadaverine concentration vs plate DMSO controls (fold change (ratio)); higher = more amine produced, active = hit call of the paper (significant change in both replicates, either direction)
Outline: as §2

[11] = system: Klebsiella aerogenes DSM 30053; assay: as above
Outline: as §2

[12] = system: Ruminococcus gnavus DSM 108212; assay: fold change of 2-Phenylethylamine concentration vs plate DMSO controls (fold change (ratio)); higher = more amine produced, active = hit call of the paper (significant change in both replicates, either direction)
Outline: as §2

SMILES	growth [1]	growth [2]	growth [3]	growth [4]	fold change of Histamine concentration [5]	fold change of Tryptamine concentration [6]	fold change of Tryptamine concentration [7]	fold change of Putrescine concentration [8]	fold change of Putrescine concentration [9]	fold change of Cadaverine concentration [10]	fold change of Cadaverine concentration [11]	fold change of 2-Phenylethylamine concentration [12]
CN1CCc2cccc3c2[C@H]1Cc1ccc(O)c(O)c1-3 [R(-) Apomorphine hydrochloride hemihydrate] (20 µM)	1.05	1.03	1.05	1.17	1.02 (inactive)	0.988 (inactive)	0.997 (inactive)	0.98 (inactive)	0.978 (inactive)	1.04 (inactive)	0.992 (inactive)	1.01 (inactive)
CC(=O)Nc1nnc(S(N)(=O)=O)s1 [Acetazolamide] (20 µM)	1.04	0.95	1.04	0.746	1.04 (inactive)	0.973 (inactive)	1.02 (inactive)	0.965 (inactive)	1.06 (inactive)	0.971 (inactive)	1.11 (inactive)	1.09 (inactive)
CC(=O)c1ccc2c(c1)N(CCCN(C)C)c1ccccc1S2 [Acetopromazine maleate salt] (20 µM)	0.96	1	0.976	0.878	1.03 (inactive)	1.01 (inactive)	1.01 (inactive)	1 (inactive)	1.01 (inactive)	1.03 (inactive)	0.983 (inactive)	1.03 (inactive)
Cc1ccnc2c1NC(=O)c1cccnc1N2C1CC1 [Nevirapine] (20 µM)	0.962	0.959	1.01	0.868	0.914 (inactive)	1 (inactive)	1.12 (inactive)	0.955 (inactive)	1.02 (inactive)	1.02 (inactive)	1.01 (inactive)	1.12 (inactive)
O=C1c2cccc(O)c2C(=O)c2c(O)cccc21 [Danthron] (20 µM)	0.931	1.21	1.01	0.841	0.93 (inactive)	1.02 (inactive)	1 (inactive)	1.24 (inactive)	0.975 (inactive)	1 (inactive)	1.01 (inactive)	0.965 (inactive)
C=CCSCC1Nc2cc(Cl)c(S(N)(=O)=O)cc2S(=O)(=O)N1 (stereo not given) [Althiazide] (20 µM)	1.06	1.11	1.01	1.02	0.981 (inactive)	1.03 (inactive)	1.24 (inactive)	1.21 (inactive)	1.03 (inactive)	1.06 (inactive)	1.12 (inactive)	1.66 (active)
C[C@]12CCC(=O)C=C1CC[C@@H]1[C@@H]2[C@@H](O)C[C@@]2(C)[C@H]1CC[C@]2(O)C(=O)CO [Hydrocortisone] (20 µM)	0.958	1.03	0.985	1.03	1.04 (inactive)	1.06 (inactive)	1.01 (inactive)	1.04 (inactive)	1 (inactive)	1.03 (inactive)	1 (inactive)	0.975 (inactive)
Oc1c(Cl)cc(Cl)c(Cl)c1Cc1c(O)c(Cl)cc(Cl)c1Cl (20 µM)	0	0.939	1.02	0	1.06 (inactive)	0.00872 (active)	0.0717 (active)	1.06 (inactive)	1.01 (inactive)	1.37 (active)	1.02 (inactive)	0.0513 (active)
CO[C@@]12[C@H](COC(N)=O)C3=C(C(=O)C(C)=C(N)C3=O)N1C[C@@H]1N[C@@H]12 [Mitomycin C] (20 µM)	0.678	0.0414	0.824	0.291	1.15 (inactive)	0.394 (active)	0.153 (active)	0.663 (inactive)	0.968 (inactive)	0.306 (active)	0.995 (inactive)	0.15 (active)
CCOC(=O)n1ccn(C)c1=S [Carbimazole] (20 µM)	0.973	1.11	0.979	1.08	1.04 (inactive)	0.937 (inactive)	1.01 (inactive)	1.09 (inactive)	1.03 (inactive)	0.98 (inactive)	1 (inactive)	1.01 (inactive)
CCC1NC(=O)c2cc(S(N)(=O)=O)c(Cl)cc2N1 (stereo not given) [Quinethazone] (20 µM)	0.978	0.894	0.838	0.755	1.02 (inactive)	1.27 (inactive)	1.1 (inactive)	0.956 (inactive)	0.92 (inactive)	1.01 (inactive)	1.19 (inactive)	1.24 (inactive)
N[C@@H](Cc1c[nH]c2ccccc12)C(=O)O [L-Tryptophan] (20 µM)	1.02	0.993	0.989	1.19	1.02 (inactive)	1.04 (inactive)	1.05 (inactive)	0.985 (inactive)	0.995 (inactive)	1.03 (inactive)	0.993 (inactive)	1.08 (inactive)
Nc1nc2ccc(OC(F)(F)F)cc2s1 [Riluzole hydrochloride] (20 µM)	0.972	0.95	1.06	0.998	1.08 (inactive)	0.945 (inactive)	0.96 (inactive)	0.97 (inactive)	0.988 (inactive)	0.987 (inactive)	0.983 (inactive)	0.968 (inactive)
Cn1cnc2c1c(=O)[nH]c(=O)n2C [Theobromine] (20 µM)	1.19	1	1.04	1.11	0.986 (inactive)	1.11 (inactive)	1.05 (inactive)	0.998 (inactive)	0.991 (inactive)	0.982 (inactive)	1 (inactive)	1.04 (inactive)
CCC(=O)O[C@]1(C(=O)SCF)[C@H](C)C[C@H]2[C@@H]3C[C@H](F)C4=CC(=O)C=C[C@]4(C)[C@@]3(F)[C@@H](O)C[C@@]21C [Fluticasone propionate] (20 µM)	0.911	0.976	1.03	0.998	1.04 (inactive)	0.989 (inactive)	0.935 (inactive)	0.994 (inactive)	1.01 (inactive)	0.995 (inactive)	1.01 (inactive)	0.931 (inactive)
CN/C(=N\CCSCc1nc[nH]c1C)NC#N [Cimetidine] (20 µM)	1.03	1.02	1.07	1.18	0.893 (inactive)	0.981 (inactive)	0.997 (inactive)	1.02 (inactive)	0.979 (inactive)	1.03 (inactive)	1.01 (inactive)	1.01 (inactive)
CC(C(O)c1ccc(O)cc1)N1CCC(Cc2ccccc2)CC1 (stereo not given) [Ifenprodil tartrate] (20 µM)	1.02	1.12	1.03	0.985	0.977 (inactive)	1.02 (inactive)	1.03 (inactive)	1.08 (inactive)	0.973 (inactive)	0.947 (inactive)	1 (inactive)	0.992 (inactive)
O=c1[nH]c(=O)n([C@H]2C[C@H](O)[C@@H](CO)O2)cc1C(F)(F)F [Trifluridine] (20 µM)	1.14	1.04	0.99	0.913	1.09 (inactive)	1.02 (inactive)	1.07 (inactive)	0.948 (inactive)	0.972 (inactive)	1.04 (inactive)	0.975 (inactive)	1.11 (inactive)
C[C@]12CCC(=O)C=C1CC[C@@H]1[C@@H]2C(=O)C[C@@]2(C)[C@H]1CC[C@]2(O)C(=O)CO [Cortisone] (20 µM)	1.15	0.978	1	1.23	0.991 (inactive)	0.974 (inactive)	1.01 (inactive)	1 (inactive)	1 (inactive)	0.994 (inactive)	1.01 (inactive)	1.03 (inactive)
CCN1CCN(Cc2ccc(Nc3ncc(F)c(-c4cc(F)c5nc(C)n(C(C)C)c5c4)n3)nc2)CC1 [Abemaciclib] (20 µM)	0.975	1	1.04	1.19	1.02 (inactive)	1 (inactive)	1 (inactive)	0.983 (inactive)	1.01 (inactive)	1.03 (inactive)	0.993 (inactive)	1.02 (inactive)
CC(=O)OCC(CCn1cnc2cnc(N)nc21)COC(C)=O [Famciclovir] (20 µM)	0.805	1.06	0.981	0.993	1.15 (inactive)	1.03 (inactive)	1.05 (inactive)	1.03 (inactive)	1.01 (inactive)	1.01 (inactive)	0.979 (inactive)	1.04 (inactive)
Cc1c(O)c(=O)n(-c2ccccc2)n1C [Antipyrine, 4-hydroxy] (20 µM)	1.04	1.02	1.02	0.689	0.913 (inactive)	0.985 (inactive)	0.987 (inactive)	1.01 (inactive)	0.956 (inactive)	0.973 (inactive)	1.01 (inactive)	0.932 (inactive)
CC(C)(C)NC(=O)[C@@H]1C[C@@H]2CCCC[C@@H]2CN1C[C@@H](O)[C@H](Cc1ccccc1)NC(=O)[C@H](CC(N)=O)NC(=O)c1ccc2ccccc2n1 [Saquinavir mesylate] (20 µM)	0.98	1.1	1.03	1.12	0.937 (inactive)	0.966 (inactive)	0.979 (inactive)	1.24 (inactive)	0.993 (inactive)	0.944 (inactive)	1.01 (inactive)	1.03 (inactive)
CN(C)C(=O)Nc1ccc(Cl)c(Cl)c1 (20 µM)	1.05	1.02	0.938	1.08	1.01 (inactive)	0.947 (inactive)	0.962 (inactive)	0.97 (inactive)	0.976 (inactive)	0.991 (inactive)	0.99 (inactive)	0.954 (inactive)
CN(C)C(=N)NC(=N)N [Metformin hydrochloride] (20 µM)	0.988	1.02	0.989	1.26	0.96 (inactive)	1 (inactive)	1.06 (inactive)	1.03 (inactive)	0.96 (inactive)	0.962 (inactive)	1.02 (inactive)	1.08 (inactive)
